ATXN2 expr inh = ATXN2 expression inhibition. 360,000 tested, 0.72% active. Potency, µM (top dose mostly 57 µM), without a hit: top-dose activity change, negative = inhibition, usual class: inhibitors. HEK-293 ATXN2-luciferase reporter, luminescence, 24 h; note: potency is the fitted concentration of half-maximal effect; % is set by controls: 0 for no effect and ±100 for the full control effect; nearly all actives have a fitted effect of over 55% in size
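ATXN2-luciferase reporter cells (luciferase flanked by upstream and downstream ATXN2 gene portions) were treated 24 h at 37 °C with compounds at up to 57 uM. SteadyGlo luminescence gave expression; GF-AFC fluorescence gave viability.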
Six1-Eya2 inh = Six1/Eya2 interaction inhibition; AID 651725; AlphaScreen GST-Six1/His-Eya2 binding, biochemical; stronger effect = lower value; 360,000 tested, 0.56% active; Q15475+O00167; activity change, % (concentration not given with the values); in the data active = activity change below about -65%; inconclusive = mostly about -30% to -63%; note: % is set by controls: 0 for no effect and ±100 for the full control effect
Target sequence (O00167 whole entry, looked up): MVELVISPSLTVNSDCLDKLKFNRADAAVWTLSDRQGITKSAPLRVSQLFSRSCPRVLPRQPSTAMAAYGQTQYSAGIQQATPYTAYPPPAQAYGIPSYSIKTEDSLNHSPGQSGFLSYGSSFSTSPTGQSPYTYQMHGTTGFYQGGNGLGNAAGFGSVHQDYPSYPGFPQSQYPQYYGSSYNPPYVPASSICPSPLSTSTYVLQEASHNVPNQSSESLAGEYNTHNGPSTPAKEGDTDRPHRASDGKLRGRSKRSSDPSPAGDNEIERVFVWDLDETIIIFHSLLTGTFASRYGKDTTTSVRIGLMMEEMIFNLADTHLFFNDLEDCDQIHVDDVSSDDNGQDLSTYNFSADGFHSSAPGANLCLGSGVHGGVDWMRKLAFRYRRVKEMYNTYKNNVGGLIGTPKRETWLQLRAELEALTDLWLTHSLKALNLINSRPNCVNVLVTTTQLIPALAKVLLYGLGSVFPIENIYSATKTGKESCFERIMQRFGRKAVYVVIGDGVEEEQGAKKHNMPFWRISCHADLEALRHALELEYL
Target sequence (Q15475 whole entry, looked up): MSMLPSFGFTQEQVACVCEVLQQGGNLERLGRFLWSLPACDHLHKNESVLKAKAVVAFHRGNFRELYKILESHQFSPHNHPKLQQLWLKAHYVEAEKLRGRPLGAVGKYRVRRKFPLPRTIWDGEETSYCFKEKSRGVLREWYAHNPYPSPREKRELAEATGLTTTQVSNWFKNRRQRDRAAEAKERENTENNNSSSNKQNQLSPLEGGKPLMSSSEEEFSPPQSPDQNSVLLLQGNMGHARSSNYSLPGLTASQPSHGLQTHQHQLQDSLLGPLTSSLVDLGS
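AlphaScreen with GST-Six1 and His-Eya2 (5X mix: 250 nM and 500 nM), glutathione donor and nickel acceptor beads; buffer 50 mM Tris pH 8.0, 300 mM NaCl, 1 mM TCEP; 1 h at 37 C in the dark.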
CtBP-E1A inh = blocks the CtBP interaction with E1A | AlphaScreen GST-E1A/His-CtBP binding, 1536-well; stronger effect = lower value | AID 651724 | 340,000 tested, 0.49% active | activity change, % (concentration not given with the values); in the data active = activity change below about -65%; inconclusive = mostly about -30% to -63%; note: % is set by controls: 0 for no effect and ±100 for the full control effect
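Steps: dispense buffer (Tris pH 8.0, NaCl 300 mM, TCEP 1 mM, BSA, Tween 20); add 5X protein mix (GST-E1A, His-CtBP, 125 nM each); pin 23 nL compound; 2 h at 37 °C, dark; add 5X beads (50 ug/mL); 1 h; read.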
HepG2 tox-1 = kills HepG2 cells in TGF-b inhibitor counter-screen; 410,000 tested, 0.76% active; Potency, µM (titrated, usually from 46.1 µM), inactives show at the top dose activity change, negative = cytotoxicity, hits mostly cytotoxic; HepG2 CAGA-GFP viability, ATP luminescence, 18 h; note: potency is the fitted concentration of half-maximal effect
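CellTiter-Glo luminescence gave cytotoxicity after 18 hours at 37 degrees C. The cells were HepG2 CAGA-GFP in 1% FBS DMEM, stimulated with 500 pg/mL TGF-beta after compound addition. %Activity was normalised to no-cell wells (complete cell-killing) and DMSO (no toxicity), and curves were fitted and classified.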
ATXN viability = reduces viability in counter-screen for ATXN expression inhibitors | S2 cells (HEK-293 line with an ATXN2-luciferase reporter) viability, CellTiter-Fluor protease fluorescence, 24 h | Potency, µM (highest dose often 56.7 µM), usual class: cytotoxic | 400,000 tested, 0.49% active; note: potency is the fitted concentration of half-maximal effect; nearly all actives have a fitted effect of over 40% in size
TGFb inhibitor = TGF-b pathway inhibition; HepG2 CAGA-GFP TGF-b/SMAD3 reporter, GFP fluorescence, 18 h; TGF-beta stimulated, 500 pg/mL final; Potency, µM (top dose mostly 46.1 µM), without a hit: at the top dose activity, negative = inhibition, most hits filed as inhibitors; 410,000 tested, 1.2% active; note: potency is the fitted concentration of half-maximal effect; % is set by controls: 0 for no effect and ±100 for the full control effect; nearly all actives have a fitted effect of over 65% in size
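HEPG2 CAGA-GFP reporter cells (1000/well, DMEM with 1% FBS) received compounds, then recombinant TGF-beta at 500 pg/mL final for 18 hours at 37 degrees C. Per-cell GFP summed per well was normalised to unstimulated and stimulated DMSO controls before curve fitting.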
TGFb CAGA inh = confirmation of TGF-b signaling inhibitors in HepG2 reporter cells. 1,600 tested, 63% active. HepG2 CAGA-GFP TGF-b reporter, GFP fluorescence, 18 h; cells stimulated with TGF-beta, 500 pg/mL. shares compounds with TGFb inhibitor. Potency, µM (titrated, usually from 46.1 µM), for the others: top-dose activity, negative = inhibition, hits mostly inhibitors; note: potency is the fitted concentration of half-maximal effect; % is set by controls: 0 for no effect and ±100 for the full control effect; nearly all actives have a fitted effect of over 65% in size
HepG2 tox-2 = counter-screen for TGF-b inhibitors: cytotoxicity in HepG2 cells | Potency, µM (highest dose often 46.1 µM), inactives show top-dose activity, negative = cytotoxicity, actives largely listed as inhibitors | AID 720535 | HepG2 CAGA-GFP viability, ATP luminescence, 18 h; cells stimulated with TGF-beta, 500 pg/mL | 1,600 tested, 27% active | shares compounds with TGFb inhibitor; note: potency is the fitted concentration of half-maximal effect; % is set by controls: 0 for no effect and ±100 for the full control effect; nearly all actives have a fitted effect of over 70% in size
CCL64 TGFb inh = blocks TGF-b signaling in CCL64 reporter cells. AID 720536. Potency, µM (titrated, usually from 46.1 µM), inactives show at the top dose activity, negative = inhibition, most hits filed as inhibitors. CCL64 CAGA-GFP reporter, TGF-b stimulated, GFP fluorescence, 18 h. 1,600 tested, 41% active. shares compounds with TGFb inhibitor; note: potency is the fitted concentration of half-maximal effect; nearly all actives have a fitted effect of over 65% in size
TGFb COP inh = blocks TGF-b signaling in HepG2 COP reporter. 1,600 tested, 3% active. shares compounds with TGFb inhibitor. HepG2 COP-GFP TGF-b reporter, GFP fluorescence, 18 h; cells stimulated by added recombinant TGF-beta. Potency, µM (highest dose often 46.1 µM), for the others: top-dose activity, negative = inhibition, hits mostly inhibitors; note: potency is the fitted concentration of half-maximal effect; nearly all actives have a fitted effect of over 70% in size
* hit, by the source's call; i = inactive; ? = inconclusive; . = no result shown. This is a sample that favours compounds with a hit; in the whole collection about 2.8% have one here. Unless noted, calls come from the whole dose curve; as a rule, active = well fitted curve in the direction sought with a large enough effect; inconclusive = small, poorly fitted or top-dose-only effect, or another doubt; inactive = no such curve, though single readings can be large; an effect the other way counts as inactive or inconclusive.

SMILES | ATXN2 expr inh | Six1-Eya2 inh | CtBP-E1A inh | HepG2 tox-1 | ATXN viability | TGFb inhibitor | TGFb CAGA inh | HepG2 tox-2 | CCL64 TGFb inh | TGFb COP inh
COc1ccccc1NS(=O)(=O)c1cc(NC(=O)c2ccncc2)ccc1N1CCOCC1 | 4% | -21 | -24 | 8% | i | -13% | . | . | . | .
O=C(NCCCN1CCCCC1)c1ccc2c(c1)sc1nc(-c3ccc(F)cc3)cn12 | ? | . | . | -51% | i | ? | . | . | . | .
CCOC(=O)c1c(C)[nH]c(C(=O)OCC(=O)Nc2ccc(Cl)cn2)c1C | 3% | 6 | -20 | -8% | i | -32% | . | . | . | .
O=C(c1ccc(Cl)cc1)c1cc([N+](=O)[O-])ccc1N1CCOCC1 | -27% | -6 | -10 | 12% | i | 11µM* | 7.3µM* | -2% | ? | -3%
Cc1cnc(-n2ncc(C(=O)NCC3CCCN(C)C3)c2C)nc1-c1cccs1 (stereo not drawn) | . | . | . | . | i | . | . | . | . | .
O=c1c2cn[nH]c2nc(SCc2ccccc2F)n1-c1ccc(Br)cc1 | -34% | -10 | 0 | 16µM* | i | 10µM* | ? | ? | ? | 77%
O=C(c1ccc(F)cc1)C(CN1CCOCC1)c1ccccc1 (stereo not drawn) | ? | 9 | -12 | 18µM* | . | 3.5µM* | 7.3µM* | 16µM* | 3.7µM* | ?
COc1ccc(C(=O)NN(C)c2nc(C(F)(F)F)nc3ccccc23)cc1 | 27% | 1 | 6 | -23% | ? | ? | ? | -16% | ? | -15%
O=C(CSC1=NCCS1)Nc1ccnc2ccccc12 | -13% | -4 | 12 | -26% | i | ? | 10µM* | 8% | -3% | -20%
OCC1(Cc2ccccc2)CCN(Cc2cnc(-c3ccc(Cl)cc3)nc2)CC1 | 22% | -9 | -4 | 16µM* | i | 8.9µM* | -10% | ? | 0% | 36%
CN(C(=O)COc1ccccc1C(=O)Nc1ccccc1)c1ccccc1 | . | . | . | -26% | . | ? | . | . | . | .
O=[N+]([O-])c1cccc2nc3ccccc3c(NCCCn3ccnc3[N+](=O)[O-])c12 | 0.27µM* | -28 | ? | -5% | ? | 0.11µM* | 0.1µM* | 0.21µM* | 0.16µM* | 24%
COc1ccc(N2CCN(Cc3nc4c(c(=O)n(C)c(=O)n4C)n3C(C)C)CC2)cc1 | -8% | . | . | -7% | i | -15% | . | . | . | .
Cc1ccc2nc(SCC(=O)NCC3Cc4cc(-c5ncccc5C)ccc4O3)[nH]c2c1 (stereo not drawn) | . | . | . | . | i | . | . | . | . | .
CC(C)(C)S(=O)(=O)/C(C#N)=N/Nc1ccc(Cl)cc1 | ? | -11 | -8 | -33% | ? | ? | 13µM* | ? | ? | 49%
CC(C)=CCC/C(C)=C/CNC(=O)CC1C[C@H](C(=O)N2CCOCC2)[C@@]2(C)c3[nH]c4ccccc4c3CCN2C1=O (stereo partly drawn) | ? | -12 | 4 | -19% | . | ? | . | . | . | .
COc1ccc(-c2cc3ccccc3oc2=O)cc1NC(=O)c1ccc([N+](=O)[O-])o1 | 9% | -6 | -23 | -19% | ? | 6.3µM* | 1.8µM* | ? | -27% | -2%
O=C(Nc1ccc(Br)cc1)c1cccc(S(=O)(=O)Nc2cnc3ccccc3c2)c1 | -17% | -4 | 0 | -27% | i | 13µM* | 8.2µM* | ? | 23µM* | 92%
C=CCOC(=O)C1=C(C)NC(SCC(N)=O)=C(C#N)C1c1ccc(C)cc1 (stereo not drawn) | -5% | 2 | 0 | -17% | i | ? | . | . | . | .
O=C1/C(=C/c2ccccc2[N+](=O)[O-])COc2ccccc21 | 21µM* | 1 | 0 | -23% | 24µM* | 7.9µM* | 2.1µM* | 10µM* | 2.3µM* | 4%
COc1ccc(-c2noc(C3CCCN(C(=O)c4ccccc4)C3)n2)cc1 (stereo not drawn) | 4% | -2 | 1 | -23% | i | -20% | . | . | . | .
OCCCNc1cc(-c2ccnc(Nc3cccc(Cl)c3)n2)ccn1 | 0.16µM* | -9 | -12 | -5% | ? | 0.28µM* | 0.058µM* | 0.23µM* | 0.18µM* | 26%
COC(=O)c1[nH]c2c(c1C)C(=O)CC(c1cc(OC)c(OC)c(OC)c1)C2 (stereo not drawn) | . | -2 | . | 3% | i | 5% | . | . | . | .
COc1cccc(CNc2ncnc3sc(C(=O)N4CCOCC4)c(C)c23)c1OC | . | . | . | . | i | . | . | . | . | .
CN(C(=O)/C=C/c1ccc([N+](=O)[O-])s1)c1ccccc1 | ? | -3 | 0 | 11µM* | . | 10µM* | 23µM* | ? | 21µM* | ?
CCSc1nc2ccccc2c(OCc2ccccc2Cl)c1C(=O)OC | -4% | . | . | -18% | i | ? | . | . | . | .
CCOc1ccc(-c2nnc(SCC(=O)Nc3cccc(C#N)c3)o2)cc1 | 8% | . | . | -23% | i | ? | . | . | . | .
Cc1ccc2nc(/C(C#N)=C\c3ccc([N+](=O)[O-])o3)[nH]c2c1 | 5.6µM* | 12 | -2 | 5µM* | . | ? | 16µM* | 6.5µM* | 4.6µM* | 5%

Screens from PubChem.
